High-throughput results deposited in PubChem by National Center for Advancing Translational Sciences (NCATS).
Pf Dd2 growth = inhibitors of Plasmodium falciparum Dd2 growth | P. falciparum Dd2 growth, SYBR Green, 72 h | Potency, µM (series often up to 28.9 µM), for the others: at the top dose activity, negative = inhibition, actives largely listed as inhibitors | hit rate 4.3% among 120,000 | AID 1347417; active means well fitted inhibition curve with a large enough effect;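 further: plate controls were DMSO vehicle for no effect and reference drug for full effect; nearly all actives have a fitted effect of over 65% in size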
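Infected erythrocytes (Dd2, 0.3% parasitemia, 2.5% hematocrit final) are added to compound in RPMI-1640/Albumax II medium, grown 72 h at 37C in low oxygen, then lysed with saponin/Triton-X containing SYBR Green and read by fluorescence.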
Starred values were filed as active, the others as inactive; i = inactive; [ ] = another dose, or the depositor's remark. The full list was thinned out, with hits kept by preference. Potency means the concentration at half of the fitted maximal effect.

SMILES	Pf Dd2 growth
O=C(C1COc2ccccc2O1)N(Cc1cccnc1)c1nc2ccc(Cl)cc2s1 (stereo not given)	i
Cc1cc(C)c(NC(=O)CSc2nncn3c2cc2oc(C)cc23)c(C)c1	221%[5.79 µM]
Cc1ccc(C(=O)Nc2cccc3cccnc23)cc1Cl	4%
CC(C)c1nccn1CCCNC(=O)c1ccc(-c2cccnc2)nc1	-20%
CC(=O)Nc1ccc(NC(=O)c2ccc3c(c2)CCN3S(=O)(=O)c2ccc(C)cc2)cc1	19%
CCOc1ccc(NC(=O)c2c(NC(=O)c3ccccc3F)sc3c2CCC3)cc1	i
COC(=O)c1ccc2nc(C[C@@H]3C[C@@H](C(C)C)[C@H](CNS(=O)(=O)c4ccccc4)C=C3C)[nH]c2c1	10µM*
Cc1ccc(S(=O)(=O)N2CCCC(Cn3c(C4CC4)nc4cccnc43)C2)c(C)c1 (stereo not given)	-8%
O=C(c1cc(F)ccc1F)N1CCC(c2n[nH]c(=O)n2-c2ccccc2)CC1	36%
COc1ccc(-n2c(SCC(=O)NCc3ccc(C)cc3)nc3n[nH]c(C)c3c2=N)cc1	10µM*
CCc1cccc(CC)c1NC(=O)C1CCC(CNS(=O)(=O)c2cccc3nsnc23)CC1 (stereo not given)	3.2µM*
Cc1cccc(-c2ocnc2C(=O)N2C[C@@H](Oc3ccccc3)C[C@H]2C(=O)N2CCCC2)c1	-9%
O=C(Cc1ccc(Cl)cc1)NCc1nnc2cc(-c3nc(C4CC4)no3)ccn12	0.45µM*
CC1(C(=O)O)CCN(S(=O)(=O)c2ccccc2)CC1	-24%[44.1 µM]
CC(NC(=O)c1ccc(Cn2c(SCc3ccccc3)nc3cccnc32)cc1)c1ccccc1 (stereo not given)	14%
COc1ccc(C2(C(=O)NC3CCc4nnc(C)n4CC3)CC2)cc1 (stereo not given)	35%
O=C(c1ccco1)N(Cc1cccnc1)c1nc2c(F)cc(F)cc2s1	i
CCOc1ccc(CN(CCc2ccc3c(c2)OCO3)Cc2ccc(CC)cc2)cc1	-14%
O=C(NCc1ccc(F)cc1)c1nc(-c2cccc(F)c2)c2cnccn12	2.5µM*
Cc1ccc(NC(=O)CC2CCCN(c3cn[nH]c(=O)c3)C2)cc1C (stereo not given)	i
O=C(c1ccccc1)N1CCN(c2nc3ncccc3o2)CC1	i
O=C(C1CCN(S(=O)(=O)c2cccc3nonc23)CC1)N1CCN(c2ccccc2)CC1	i
COc1ccc(-c2nnc3ccc(N4CCN(c5ccccn5)CC4)nn23)nc1	13µM*
O=C(NCCOc1ccccc1)c1cnc2n1CCN(Cc1ccccc1O)CC2	1%[44.1 µM]
Cc1ccc(C(=O)NCCn2ccn3nc(-c4cc(C)ccc4C)cc3c2=O)cc1	i
SMILES	Pf Dd2 growth
COc1ccc(C(=O)N2CCC(N3C(=O)C(OC)C34CCOCC4)CC2)c(OC)n1 (stereo not given)	8%
COc1ccc(C(=O)N2CCCn3ccnc3C2c2cnn(C)c2)cn1 (stereo not given)	10%
Cc1ccccc1C(=O)Nc1sc2c(c1C(=O)O)CCC(C(C)(C)C)C2 (stereo not given)	-27%
COCCc1nn2c(=O)cc(COC(=O)c3cccs3)nc2s1	45%[5.79 µM]
COCCC(=O)N1CC[C@H](c2nc3ccccc3o2)C1	-10%[44.1 µM]
O=C(Nc1ccccc1)Nc1ccc([C@@H](O)[C@H]2COCC(=O)N2Cc2ccc(F)cc2)cc1	i
COC(=O)c1c(NC(=O)c2ccc(S(=O)(=O)N3CCC(C)CC3)cc2)sc2c1CCN(C)C2	i
CCN(C(=O)Cn1ccn2nc3c(c2c1=O)CCCC3)c1ccccc1	-11%
Cc1ccccc1-n1c(SCc2ccc(Cl)cc2)nc2[nH]ncc2c1=O	10µM*
CCN(CC)c1ncccc1CNC(=O)C1CCOC1 (stereo not given)	i
O=C(c1cccc(Cl)c1)N1CCn2c(nn(-c3ccc(C(F)(F)F)cc3)c2=O)C1	-27%
COc1ccc(CN2C=C(C(=O)OCc3noc(C)n3)C(C)=NS2(=O)=O)cc1	14%
COc1ccc2c(c1)CN(Cc1ccccc1)CC[C@H]1COC(=O)N21	-10%[44.1 µM]
COc1ccc(CN2CCN(c3nc4ccccc4o3)CC2CCO)c(F)c1 (stereo not given)	-8%
CC(=O)N1C[C@@H](C(=O)NCCc2cccs2)[C@H](c2nc(C)no2)C1	12%
Cc1nn(-c2ccccn2)c(C)c1[C@@H]1C=C[C@@H](NC(=O)NCc2ccccc2)C1	i
CN1CCC(NC[C@H]2O[C@@H](CO)[C@@H](O)[C@H]2N2CCN(c3ccc(F)cc3)CC2)CC1	19%
CC(C)(C)OC(=O)N1CCC(c2c(C(=O)NC3CCN(Cc4ccccc4)CC3)cnn2-c2cccc(F)c2)CC1	-17%
COc1ccc(CN2CCC3(CC2)CNc2ccccc2[S+](=O)([O-])N3)cc1	i
CCOCCN1C(=O)COC[C@@H]1[C@H](O)c1ccc(NC(=O)Nc2ccccc2)cc1	-14%[44.1 µM]
CN1C(=O)C(CC(=O)NCC2CCN(Cc3cccc(F)c3)CC2)=C2CCCCC21 (stereo not given)	i
Cc1ccc(CN2CCSc3ccc(C(=O)Nc4ccc(Cl)cc4)cc32)cc1	7.9µM*
O=C(CCc1ccnc(N2CCOCC2)c1)N1CCN(C(=O)c2ccco2)CC1	34%
CC(C)n1cnnc1-c1nn(C)c2c1CN(C(=O)Cc1c[nH]c3ccccc13)CC2	8.9µM*
CCN1CCC(N(Cc2ccc3c(c2)OCO3)C(=O)Nc2cccc(C)c2C)CC1	18%
SMILES	Pf Dd2 growth
O=C(NC1C[C@H]2CC[C@@H](C1)N2C(=O)COc1ccc(F)cc1)c1ccncc1 (stereo not given in full)	i
CNC(=O)[C@@H]1CN(Cc2ccc(F)cc2F)C[C@H]1CO	-19%
COc1cccc(CN2C(=O)OC3(CCN(C(C)=O)CC3)C2(C)c2cccnc2)c1 (stereo not given)	-6%[44.1 µM]
Fc1ccccc1-c1noc(-c2nc(-c3ccccc3F)no2)n1	-1%
O=C(CN1CCCCCC1)NCC1Cn2cccc2C(=O)N1Cc1ccccc1 (stereo not given)	4µM*
Cc1ccc(CCNc2ncnc3onc(-c4ccc(Cl)cc4)c23)cc1	i
CN1CCN(c2ccc3ncc(Nc4ccc5c(c4)OCCO5)n3n2)CC1	7.9µM*
Cc1ccc(S(=O)(=O)NC[C@H]2OC[C@@H](N(C)C)[C@@H]2O)cc1	-8%[44.1 µM]
Cc1ccccc1NC(=O)c1ccc2nc(Cc3ccccc3)oc2c1	12%
CCCNC1(Cc2cc(COc3ccccc3)on2)COC1	-1%[44.1 µM]
CCC(N)(CC)c1cn(CC2CCCN(S(C)(=O)=O)C2)nn1 (stereo not given)	-12%
O=C1CCCCCN1C1CCN(Cc2ccc(F)cc2)CC1	-7%[44.1 µM]
Cc1ncc2c(c1CNCC1(O)CNCCOC1)CCNC2 (stereo not given)	9%
CCn1ccc(C(=O)N2CCC(Cc3ncc(C)n3CCOC)CC2)n1	-1%
COc1ccc([C@H]2C[C@@H](O)[C@@H](O)[C@@H]2NCc2cnn(C)c2)cc1	i
NCC(=O)N1Cc2ccccc2CC12CCCN(C(=O)c1ccccc1)C2 (stereo not given)	8.9µM*
O=C(c1ccoc1)N1CCC(Nc2cccn3ncnc23)CC1	-18%
C[C@]1(O)CCN(C(=O)Cc2ccc(-n3cnnn3)cc2)C[C@@H]1O	-6%
Cc1cccc(Nc2ncnc3onc(-c4ccc(Cl)cc4)c23)c1C	-16%
